The campaign covered roughly 5,500 compounds. About 2,000 (36%) were called active. Not shown: some 18% with an inconclusive outcome. Cut-off read from the data, not from the text of the source: active = normalized growth mostly below about 0.91 (no sharp cut-off); inconclusive = no clear call, values can overlap the other calls; inactive = mostly above about 0.92. This is one part of the list.
Test: chemical genetic growth profiling, strain panel (AID 1159580);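 note: tested at 20 µM; growth read once vehicle control cultures reached saturation at 30 °C; 1 = growth at the plate median or of vehicle wells; lower values mean less growth of the strain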
Settings: S. cerevisiae deletion strains, growth OD

Measured: normalized growth

C#C[C@@H]1CC2C3CCC4=C[C@@H](OC(C)=O)CCC4C3CC[C@]2(C)[C@H]1OC(C)=O (stereo partly drawn)
inactive: locus YHR030C, strain SLT2, stronger effect = lower value 1 | locus YHR079C, strain IRE1, stronger effect = lower value 0.929 | locus YJL095W, strain BCK1, stronger effect = lower value 0.951 | locus YJR066W, strain TOR1, stronger effect = lower value 0.947 | locus YLR113W, strain HOG1, stronger effect = lower value 0.912 | locus YNL183C, strain NPR1, stronger effect = lower value 0.903 | locus YOR231W, strain MKK1, stronger effect = lower value 0.946 | locus YPL256C, strain CLN2, stronger effect = lower value 0.936

Reference: PubChem BioAssay AID1159580 (chemical genetic matrix, 2015)
